This is a sample that favours compounds with a hit; in the whole collection about 11% have one here.
Pf growth 96h = P. falciparum growth inhibition at 96 hour, primary screen for plastid delayed-death inhibitors; P. falciparum luciferase reporter growth, 96 h; AID 504834; Potency, µM (titrated, usually from 28.7 µM), for inactives: at the top dose activity change, negative = inhibition, most hits filed as inhibitors; 320,000 compounds, 6.9% hits; also: % is scaled to controls: 0 for no effect and ±100 for the full control effect
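P. falciparum expressing integrated firefly luciferase, in erythrocytes at 2% hematocrit, 0.05% parasitemia, incubated with compounds 96 h at 37 C, 5% CO2. Growth inhibition read as loss of luminescence; two-generation exposure targets delayed-death apicoplast inhibitors.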
AMA1 RON2 block = inhibitors of Plasmodium falciparum AMA1-RON2 interaction; AlphaScreen AMA1-biotinylated RON2 peptide binding; Potency, µM (highest dose often 58.2 µM), inactives show at the highest dose activity change, negative = inhibition, most hits filed as inhibitors; 360,000 compounds, 0.2% hits;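 also: 0% = vehicle wells and -100% = peptide control; nearly all actives have a fitted effect of over 45% in size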
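AMA1 (3D7) with his tag at 25 nM final met compounds first, then biotinylated RON2 peptide at 25 nM; detection used donor plus acceptor beads, 10 µg/mL apiece, read by AlphaScreen after 30 min at room temperature.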
NS1 inh = inhibitors of influenza NS1 protein function | Potency, µM (top dose mostly 46.1 µM), for the others: at the top dose activity, positive = more growth | 270,000 compounds, 0.4% hits | AID 2326; calls by dose curve; also: actives are rising curves; nearly all actives have a fitted effect of over 50% in size
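Growth recovery, yeast-based: influenza A NS1 expressed in S. cerevisiae causes slow growth, and suppressors are detected by OD600. The parent strain without NS1 is used as positive control.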
Pf growth 48h = P. falciparum growth inhibition at 48 hours (one generation); P. falciparum luciferase growth in erythrocytes, 48 h; Potency, µM (doses to about 28.7 µM), without a hit: at the highest dose activity change, negative = inhibition, hits mostly inhibitors; 310,000 compounds, 5.9% hits; AID 504832; also: % is scaled to controls: 0 for no effect and ±100 for the full control effect
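Luminescence readout; reporter = integrated firefly luciferase in P. falciparum. RBC culture at 2% hematocrit, 0.1% parasitemia final, 37 C/5% CO2; decreased signal taken as growth inhibition.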
Sm TGR block = blocks Schistosoma mansoni thioredoxin glutathione reductase | Q962Y6 | 360,000 compounds, 3% hits | AID 485364 | purified TGR, DTNB reduction, TNB absorbance 405 nm | Potency, µM (top dose mostly 114 µM), inactives show top-dose activity change, negative = inhibition, usual class: inhibitors; also: % is scaled to controls: 0 for no effect and ±100 for the full control effect; nearly all actives have a fitted effect of over 60% in size
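First, TGR (20 nM dispensed) and NADPH were mixed with compound. Second, a 15 min room-temperature incubation followed. Third, further NADPH and then DTNB were added to start the reaction. Finally, TNB absorbance was monitored kinetically.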
Starred values were filed as active, the others as inactive; u = inconclusive; x = no result shown; [ ] = remark or other dose. Unless noted, calls follow the shape of the dose curve; as a rule, active = well fitted curve in the direction sought with a large enough effect; inconclusive = small, poorly fitted or top-dose-only effect, or another doubt; inactive = no such curve, though single readings can be large; an effect the other way counts as inactive or inconclusive. Potency is read from the fitted curve at half-maximal effect.

SMILES	Pf growth 96h	AMA1 RON2 block	NS1 inh	Pf growth 48h	Sm TGR block
CC[N+]1(C)[C@@H]2CC[C@H]1CC(OC(=O)[C@H]1CCC(C(=O)OC3C[C@H]4CC[C@@H](C3)[N+]4(C)CC)(c3ccccc3)c3ccccc31)C2 (some centres undefined)	8.28µM*	-7.5%	x	10.4µM*	50.1µM*
COc1cc(/C=N/NS(=O)(=O)c2ccc3ccccc3c2)ccc1OCCN1CCOCC1	u	-12.8%	-6.4%	0.7%	-3.4%
COc1ccc(C(=O)CSc2nnc(-c3ccco3)c(-c3ccco3)n2)cc1	1.47µM*	-16.6%	5.8%	-3.0%	x
COc1ccc(OC)c(-n2c(-c3ccc(O)cc3O)n[nH]c2=S)c1	0.0131µM*	64.0%	-6.9%	u	-3.0%
Cc1cccc(NS(=O)(=O)c2cc(C(=O)N3CCN(C)CC3)ccc2C)c1	9.28µM*	5.8%	9.3%	x	9.4%
CC(C)c1ccc(N2C(=O)CC(Sc3ncn[nH]3)C2=O)cc1 (centres undefined)	-3.9%	-14.8%	-32.3%	x	0.562µM*
COc1ccc(C(CNC(=O)COc2cc(C)cc(C)c2)N2CCOCC2)cc1 (centres undefined)	x	x	x	x	3.5%
CC(=O)Nc1ccc(NC(=O)c2cc(C3CC3)nc3c2cnn3C(C)C)cc1	-24.8%	-5.1%	x	u	6.6%
COc1ccc(OC)c(CC(=O)NC(c2ccccc2)c2ccccc2)c1	6.57µM*	-6.9%	-1.0%	u	-1.5%
Cc1cccc(N2CCN(C(c3ccccc3)c3nnc(-c4ccccc4Cl)o3)CC2)c1C (centres undefined)	x	x	x	x	6.6%
CN(C)c1ccc(C2(c3ccc(N(C)C)cc3)OC(=O)c3cc(N)ccc32)cc1	-0.8%	u	8.5%	-6.9%	6.1%
Cc1nc(CNC(=O)CC2C(=O)NCCN2Cc2ccoc2)nc2c1CCCC2 (centres undefined)	-8.8%	32.7%	-3.1%	3.4%	14.1µM*
C=CCNC(=S)NNC(=O)c1ccco1	38.8%	33.1%	9.7%	25.4%	x
COc1ccc(Sc2nc(-c3ccccn3)ncc2OC)cc1	3.29µM*	10.5%	x	3.29µM*	1.0%
CCOC(=O)C1(CCOc2ccccc2)CCN(C(=O)CCSC)CC1	x	-1.1%	x	x	x
O=S(=O)(Cc1cc(NCc2ccccc2)nc(-c2ccncc2)n1)c1ccccc1	u	32.3%	14.6%	u	5.5%
CCOC(=O)c1c(COC(=O)c2ccco2)nc2ccccc2[n+]1[O-]	15.2%	-5.3%	-1.1%	7.4%	u
CCCCCCCC1=NN(c2ccc(S(=O)(=O)O)cc2)C(=O)C1N=O (centres undefined)	x	-2.7%	x	x	x
CN(CC(=O)Nc1ccccc1C(=O)NC1CC1)Cc1ccc(Cl)s1	u	15.6%	x	-24.8%	4.4%
COc1ccc(CCNCc2ccc(F)cc2)cc1OC	x	1.7%	3.4%	9.0%	-30.7%
O=C1OC2(O)C3C4C=CC(C4)C3C(=O)N2c2ccccc21 (centres undefined)	46.4%	-4.4%	5.4%	2.33µM*	3.9%
COCCCNC(=O)C1CCC(CNS(=O)(=O)c2ccc(C)cc2)CC1 (centres undefined)	76.7%[5.75 µM]	x	x	10.4µM*	-4.4%
O=[N+]([O-])c1cc(S(=O)(=O)NCCN2CCOCC2)ccc1Cl	-21.2%	2.7%	11.1%	-15.9%	u
Nc1cc(C(=O)O)c(N)c2c1C(=O)c1ccccc1C2=O	u	17.8µM*	-33.8%	u	7.7%
CC1c2cccn2CCN1S(=O)(=O)c1ccc(F)cc1 (centres undefined)	-17.0%	-5.9%	x	u	u
SMILES	Pf growth 96h	AMA1 RON2 block	NS1 inh	Pf growth 48h	Sm TGR block
COC(=O)C1CN(C(=O)COc2ccc(Cl)cc2C)c2ccccc2O1 (centres undefined)	u	0.2%	-0.9%	14.7µM*	3.8%
O=C(NCC(c1ccc(F)cc1)N1CCOCC1)c1cc(F)c(F)c(F)c1F (centres undefined)	-9.9%	40.1%	1.5%	0.0%	7.2%
CN(C)Cc1nnnn1-c1cccc(-n2nnnc2CN(C)C)c1	36.3%	4.6%	-2.6%	24.4%	4.4%
COc1cccc(-c2nnc(SCC(=O)Nc3cc(C)on3)o2)c1	x	39.2%	-4.3%	0.0%	-31.1%
Cc1cccc(-c2noc(-c3ccccc3C(=O)NCc3ccco3)n2)c1	34.3%	-21.3%	3.9%	36.5%	22.4µM*
Cc1ncc(CO)c2c1Oc1nc(-c3ccccc3)nc(SCC(=O)N(C)c3ccccc3)c1C2	13.1µM*	x	u	u	-21.2%
CCc1nnc(NC(=O)CCC(=O)NC2CC2)s1	-4.4%	-6.1%	-2.6%	0.4%	-11.1%
CCc1ccc(NC(=O)C(=O)NCC(c2cccnc2)N2CCOCC2)cc1 (centres undefined)	x	x	x	x	1.8%
C=CCNC(=O)C1CCN(c2ccc(S(=O)(=O)N3CCOCC3)cc2[N+](=O)[O-])CC1	u	-5.0%	-1.0%	u	0.0%
Cc1ccc(-c2[nH]n3c(=O)c4c(nc3c2C)CCCC4)cc1	-27.8%	-18.0%	u	0.0465µM*	3.1%
O=C(COC(=O)/C=C/c1cccs1)Nc1nc(-c2cccc(Br)c2)cs1	33.4%	-18.0%	-3.3%	-0.8%	-24.0%
Cc1nn(C)c(C)c1CCNC(=O)Nc1ccccc1C(F)(F)F	x	x	x	x	-6.1%
CCN(CC)C(=O)CSc1nc2ncccc2[nH]1	11.7µM*	4.7%	1.1%	35.7%	0.1%
CCN(CC)CCCN(Cc1cc2cc3c(cc2[nH]c1=O)OCO3)C(=S)NCc1ccco1	-15.9%	2.7%	2.7%	u	0.0%
CN(C)C(=O)c1ccc(N=Nc2c(O)c3ccccc3[nH]c2=O)cc1	x	12.5%	x	x	x
NNC(=O)CN1C(c2ccc(Br)cc2)=Nc2ccc(Br)cc2C1c1ccccc1 (centres undefined)	u	43.3%	22.2%	10.4µM*	0.0%
Cc1ccc2onc(CC(=O)N3CCN(c4cccc(Cl)c4)CC3)c2c1	x	x	x	x	-26.8%
CC1CC(C)CN(C(=O)CSc2nnc3ccccn23)C1 (centres undefined)	x	24.3%[11.6 µM]	x	x	x
NS(=O)(=O)c1ccc(NC(=S)Nc2ccc(F)c(F)c2)cc1	31.8%	1.6%	-49.3%	-11.8%	25.1µM*
O=C(N/N=C/c1c[nH]c2ccccc12)C1COc2ccccc2O1 (centres undefined)	10.4µM*	18.9%[11.6 µM]	-6.3%	-3.8%	-7.7%
CCCc1ccccc1OCCNC(C)=O	8.28µM*	-2.2%	4.8%	-15.8%	4.5%
O=C(Nc1ccc(F)cc1)c1cccnc1NCCc1ccccc1	3.7µM*	11.9%	1.4%	u	-10.2%
COCCn1c(C)cc(O)c(C(c2ccccc2OC)N2CCCCC2)c1=O (centres undefined)	x	x	x	x	10µM*
Cc1ccc(-c2cc(C(=O)N3CCCc4ccccc43)c3ccccc3n2)cc1	x	-2.9%	-54.2%	8.28µM*	-4.6%
Oc1ccc(-c2n[nH]c(=S)n2-c2ccc3c(c2)OCCO3)c(O)c1	0.0657µM*	54.3%	u	0.415µM*	-5.6%
O=S(=O)(Nc1ccc(Cl)cc1)c1cccc2nsnc12	26.4%	-2.4%	-10.5%	1.1%[0.00184 µM]	12.4%

From PubChem
